The record followed here is PubChem BioAssay.

A short description of assay [1]: reducers of endogenous Her2 protein level, primary screen, SKBR3 breast tumor cells, AlphaScreen, ATP viability (AID 461;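 active = Her2 level under about 52% in both replicate screens, with viability over 70% of control, limit read from the data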;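 as to Her2 level: lower value means less Her2 protein in the cells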;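 as to viability: percent of carrier control wells set as 100% viability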). Particulars: 18-24 h, measured here: SKBR3 viability, ATP luminescence, at 10 µM.
The target of assay [2] is Receptor tyrosine-protein kinase erbB-2 (Homo sapiens) (UniProt P04626). The description is as above. To be noted: 18-24 h, at 10 µM, stronger effect = lower value.
Chain of Receptor tyrosine-protein kinase erbB-2 (Homo sapiens) (P04626 whole entry, looked up): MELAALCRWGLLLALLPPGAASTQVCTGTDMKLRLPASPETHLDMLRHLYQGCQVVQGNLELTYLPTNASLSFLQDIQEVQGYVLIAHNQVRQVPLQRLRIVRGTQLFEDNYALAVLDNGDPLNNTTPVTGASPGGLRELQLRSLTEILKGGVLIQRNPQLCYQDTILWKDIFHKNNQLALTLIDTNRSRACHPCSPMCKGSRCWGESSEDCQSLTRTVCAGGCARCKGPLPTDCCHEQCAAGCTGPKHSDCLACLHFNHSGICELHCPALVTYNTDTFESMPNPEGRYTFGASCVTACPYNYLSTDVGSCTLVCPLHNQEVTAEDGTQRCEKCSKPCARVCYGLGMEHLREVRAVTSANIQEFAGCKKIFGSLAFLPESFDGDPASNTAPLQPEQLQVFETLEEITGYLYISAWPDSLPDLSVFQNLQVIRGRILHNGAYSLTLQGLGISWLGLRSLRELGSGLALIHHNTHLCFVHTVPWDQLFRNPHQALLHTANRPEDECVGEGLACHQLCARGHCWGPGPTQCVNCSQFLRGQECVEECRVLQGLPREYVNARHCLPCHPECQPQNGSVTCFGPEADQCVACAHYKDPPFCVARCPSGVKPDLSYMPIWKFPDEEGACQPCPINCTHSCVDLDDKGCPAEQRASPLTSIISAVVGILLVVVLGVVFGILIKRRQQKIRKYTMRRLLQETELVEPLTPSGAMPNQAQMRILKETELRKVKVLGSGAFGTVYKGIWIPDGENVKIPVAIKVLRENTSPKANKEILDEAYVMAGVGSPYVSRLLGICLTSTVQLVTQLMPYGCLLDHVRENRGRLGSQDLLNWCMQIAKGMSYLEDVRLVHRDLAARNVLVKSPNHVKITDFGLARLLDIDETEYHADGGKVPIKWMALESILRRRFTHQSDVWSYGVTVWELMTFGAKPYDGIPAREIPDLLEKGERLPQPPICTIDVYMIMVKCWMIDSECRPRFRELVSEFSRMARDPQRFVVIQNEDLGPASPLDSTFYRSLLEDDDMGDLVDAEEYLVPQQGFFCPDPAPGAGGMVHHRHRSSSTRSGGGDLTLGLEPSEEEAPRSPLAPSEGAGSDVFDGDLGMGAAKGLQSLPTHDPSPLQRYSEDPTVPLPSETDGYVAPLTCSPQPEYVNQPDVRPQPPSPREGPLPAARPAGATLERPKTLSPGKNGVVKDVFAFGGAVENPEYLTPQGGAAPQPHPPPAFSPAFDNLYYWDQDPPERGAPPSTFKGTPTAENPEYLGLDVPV
Assay [3] is described as follows: SK-BR-3 cell growth inhibitors, pilot screen, 24 h, human (AID 572;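 active = viability at or below 10% of carrier control in both of two separate runs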;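 also: compound exposure lasted between 18 and 24 h rather than exactly 24 h; 100% = carrier-treated control wells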). To be noted: SK-BR-3 viability, CellTiter-Glo luminescence, at 10 µM, stronger effect = lower value.
The nature of assay [4]: HUVEC growth inhibition – cell-based, human, primary screen (AID 575;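 active = viability at or below 30% in both replicate assays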;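 also: 100% = median of untreated cell wells with 0.1% DMSO on each plate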). Particulars: HUVEC proliferation, CellTiter-Glo luminescence, 72 h; at 10 µM; stronger effect = lower value.
The nature of assay [5]: growth inhibitors of H69AR lung tumor, primary screen, human, duplicate replicates (AID 580;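 active = viability at or under a set limit in both replicates, limit being median viability minus 3 SD, cut at about 48% in these data, passing the limit was not always enough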;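 also: 100% = mean luminescence of untreated wells and 0% = no signal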). To be noted: H69AR lung tumor cells viability, ATP luminescence, 72 h; at 10 µM; stronger effect = lower value.
Assay [6] in a line: reversal of MRP1-mediated doxorubicin resistance, pilot screen, H69AR cells, doxorubicin co-treatment (AID 601;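 active = viability loss from added drug above about 55%, and viability with drug at most 40%, in both replicates, limit read from the data, passing the limit was not always enough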). To be noted: CellTiter-Glo, 72 h, at 10 µM; for differential viability (reversal): stronger effect = higher value.
The nature of assay [7]: 384-well plate pilot, post-Golgi transport modulator project, inhibition of yeast transport mutant growth (AID 636; in the data active = inhibition above about 31%). Particulars: absorbance 615 nm, about 18 h, stronger effect = higher value.
A short description of assay [8]: growth suppression of yeast trafficking mutant, preliminary HTS, modulators of trafficking downstream of Golgi apparatus project, 1536-format plate, OD 615 nm (AID 637; in the data active = inhibition above about 30%). Particulars: yeast transport mutant growth, absorbance 615 nm, 18 h; stronger effect = higher value.
The nature of assay [9]: OD615 S. cerevisiae growth inhibition, permissive medium, pilot counter-assay, permissive growth control for S. cerevisiae lifespan shortening project (AID 705;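 active = growth inhibition above 25% in both replicates, a cutoff set 3 SD above the mean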). To be noted: OD615, 24 h, at 10 µM, stronger effect = higher value.
Assay [10] is described as follows: Restrictive medium S. cerevisiae growth inhibition, OD615, pilot screen of yeast lifespan reduction project, restrictive growth control (AID 706;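 active = growth inhibition above a set limit, 3 SD over mean compound inhibition, in both replicates, cut at about 43% in these data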;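 also: modified DeaD lifespan yeast strain shifted to restrictive glucose medium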). Particulars: OD615, 48 h, at 10 µM, stronger effect = higher value.
A short description of assay [11]: viability gain of MRP-1-high H69AR cells under doxorubicin, pilot screen, MRP-1 activator project, CellTiter-Glo, duplicate (AID 807;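 active = viability increase at or above a cutoff of the median across tested compounds plus 3 SD, cut at about 8.5% in these data, passing the limit was not always enough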;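 also: compound pretreatment 18-22 h then 72 h combined with doxorubicin; 0% = doxorubicin alone and 100% = vehicle without doxorubicin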). To be noted: H69AR viability with doxorubicin, CellTiter-Glo luminescence; at 10 µM; stronger effect = higher value.
A short description of assay [12]: growth suppression of beta-catenin knockout HCT116, pilot screen, human colon tumor cells (AID 823;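 active = cell viability at or below a set limit in both duplicate runs, the limit being the all-compound median minus 4 SD, cut at about 23% in these data, passing the limit was not always enough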;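 also: 0% = wells killed by 20 µM Hyamine and 100% = untreated DMSO cell wells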). Particulars: CellTiter-Glo, 60 h, at 10 µM, stronger effect = lower value.
Assay [13] in a line: growth suppression of PTEN-deleted HCT116, pilot screen, cell-based, HCT116 clonal line, CellTiter-Glo (AID 824).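 Also: 0% = 20 µM Hyamine control and 100% = vehicle cell control.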 To be noted: 60 h, at 10 µM, stronger effect = lower value.
Assay [14] in a line: inhibitors of the yeast RAM network, pilot screen, dse1pr::URA3 reporter, 5-FOA selection (AID 869;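 active = inhibition over a set limit, the all-compound mean plus 3 SD, in both replicate runs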;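 also: 0% = DMSO wells with no growth and 100% = 10 µM 1-NA-PP1 with full growth; RAM network block rescues cells from 5-FOA so hits raise OD615 growth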). To be noted: S. cerevisiae dse1pr::URA3 5-FOA growth, OD615, 2 d; at 10 µM; stronger effect = higher value; strain carries analog-sensitive mutant Cbk1 kinase.
The nature of assay [15]: RAM signaling pathway blockade in yeast – S. cerevisiae, Pdr1DBD-CYC8 efflux-inhibited sensitized strain, primary screen (AID 1298;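 active = RAM network inhibition above 8.4% in each of two replicates, 3 SD over the compound average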;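 also: 0% = DMSO untreated cells without growth and 100% = 10 µM 1-NA-PP1 full growth; higher means more yeast growth rescued from 5-FOA killing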). To be noted: S. cerevisiae cbk1-as DSE1-URA3 strain, 5-FOA growth OD615, 2 d; at 50 µM; stronger effect = higher value.
[16] abbreviates: H69AR cells + 2 uM doxorubicin, measured here: viability with 2 uM doxorubicin, stronger effect = lower value.
The mark [17] stands for this setting: H69AR cells, compound alone cytotoxicity.

Inconclusive results are not listed. Calls of active or inactive are those of the source.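 The calls were made as follows, unless noted: active = viability at or below 27.92% in each of two runs, the all-compound median minus 4 SD; inconclusive = no clear call, values can overlap the other calls; inactive = the rest.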

For the compound `CCOC(=O)Nc1ccc2c(c1)N(C(=O)OCCN(C)C)c1ccccc1CC2`, the viability in assay [1] is 94.5%; in [3], 94.5% (inactive); in assay [4], 77.5% (inactive); in assay [5], 90.2% (inactive); in [6] (setting [16]) it was 77.7%; in assay [6] (setting [17]) it was 90.2%. Also, the figures for the viability in assay [12] and in [13] were 73.5% (inactive) and 78.8% (inactive), respectively. For the same compound, in [2], the Her2 level is 100% (inactive). In addition, in assay [6] (H69AR cells + 2 uM doxorubicin), the differential viability (reversal) is 12.4% (inactive). Besides, the inhibition in assay [7] was -7.07% (inactive); in assay [8], -9.02% (inactive); in assay [14] it was 1.89% (inactive). In addition, the growth inhibition in assay [9] is -10.3% (inactive); in [10], -0.265% (inactive). In [11], the viability increase is -4.23% (inactive). In assay [15], the RAM network inhibition was 2.2% (inactive).

As to `COc1ccccc1NC(=O)C1(C)Cc2ccccc2C(=O)O1` (stereo not drawn), the viability in [1] is 106%; in [3], 106% (inactive); in [4], 102% (inactive); in [5], 91.7% (inactive); in [6] (setting [16]), 88.8%; in assay [6] (setting [17]) it was 91.7%. Further, the viability was 107% (inactive) in assay [12] and 99.8% (inactive) in assay [13]. Moreover, the Her2 level in assay [2] is 108% (inactive). In [6] (H69AR cells + 2 uM doxorubicin), the differential viability (reversal) is 2.89% (inactive). Further, the inhibition was -2.82% (inactive) in [7], 0.67% (inactive) in assay [8] and 1.77% (inactive) in assay [14]. Further, the growth inhibition in [9] was -6.73% (inactive); in assay [10] it was 5.93% (inactive). Besides, in [11], the viability increase is -0.93% (inactive). For the same compound, in [15], the RAM network inhibition was 5.4% (inactive).

Consider `CC(=O)NC(C)C(=O)OCC(=O)Nc1ccc(Br)cc1` (stereo not drawn), for which the viability in assay [1] was 95%; in [3], 95% (inactive); in assay [4], 93.9% (inactive); in [5] it was 94.5% (inactive); in [6] (setting [16]), 89.7%; in [6] (setting [17]), 94.5%. The viability in [12] is 99.7% (inactive); in assay [13] it was 100% (inactive). In addition, in [2], the Her2 level is 80.5% (inactive). Besides, the differential viability (reversal) in [6] (H69AR cells + 2 uM doxorubicin) was 4.86% (inactive). In addition, the inhibition in assay [7] is 0.13% (inactive); in [8], -4.17% (inactive); in assay [14], 2.33% (inactive). In addition, the growth inhibition in assay [9] was -14.2% (inactive); in [10], -18.7% (inactive). For the same compound, in assay [11], the viability increase is 0.09% (inactive). Moreover, the RAM network inhibition in assay [15] was 1.92% (inactive).

`CC1CCc2nn(CC(=O)NCc3ccc4c(c3)OCO4)cc2C1` (stereo not drawn): the viability is 86.5% in [1]; 86.5% (inactive) in assay [3]; 90.7% (inactive) in assay [4]; 100% (inactive) in [5]; 90.6% in [6] (setting [16]); 100% in assay [6] (setting [17]). In addition, the viability is 108% (inactive) in [12] and 94.5% (inactive) in assay [13]. In assay [2], the Her2 level is 88% (inactive). Further, the differential viability (reversal) in assay [6] (H69AR cells + 2 uM doxorubicin) was 9.8% (inactive). Further, the inhibition in assay [7] was -2.93% (inactive); in assay [8], 2.79% (inactive); in assay [14], -0.525% (inactive). For the same compound, the growth inhibition was -0.315% (inactive) in [9] and -4.54% (inactive) in assay [10]. Further, the viability increase in [11] was -0.84% (inactive). In assay [15], the RAM network inhibition is 1.68% (inactive).

Take `CCOC(=O)c1ccc2ncc(C(=O)OCC)c(NCCN(C)C)c2c1`: the viability in assay [1] was 84%; in assay [3] it was 84% (inactive); in assay [4] it was 102% (inactive); in [5] it was 91.8% (inactive); in assay [6] (setting [16]) it was 81.2%; in assay [6] (setting [17]), 91.8%. Moreover, the viability in assay [12] was 95.8% (inactive); in assay [13] it was 94.8% (inactive). For the same compound, the Her2 level in assay [2] is 99.5% (inactive). For the same compound, the differential viability (reversal) in assay [6] (H69AR cells + 2 uM doxorubicin) is 10.6% (inactive). Also, the inhibition in assay [7] was -0.8% (inactive); in assay [8], 1.83% (inactive); in [14] it was 2.64% (inactive). Also, the growth inhibition in assay [9] is -4.69% (inactive); in assay [10] it was 2.56% (inactive). Besides, the viability increase in [11] is -1.02% (inactive). Also, the RAM network inhibition in assay [15] was 2.56% (inactive).

With `CC(=O)N(c1ccc(Br)cc1)C1C=CS(=O)(=O)C1` (stereo not drawn), the viability in assay [1] is 100%; in [3] it was 100% (inactive); in assay [4], 87.9% (inactive); in assay [5] it was 88.8% (inactive); in [6] (setting [16]), 84.1%; in assay [6] (setting [17]) it was 88.8%. Also, the values for the viability in [12] and in assay [13] were 107% (inactive) and 96% (inactive), respectively. For the same compound, the Her2 level in assay [2] was 96% (inactive). Besides, the differential viability (reversal) in assay [6] (H69AR cells + 2 uM doxorubicin) was 4.71% (inactive). The values for the inhibition in assay [7], in [8] and in [14] were -5.33% (inactive), 1.5% (inactive) and 2.17% (inactive), respectively. Further, the growth inhibition in [9] is -6.33% (inactive); in assay [10], -16.4% (inactive). Further, the viability increase in assay [11] was -0.84% (inactive). In addition, in assay [15], the RAM network inhibition was -0.25% (inactive).

With `Cc1ccc(-c2cc(C(=O)Nc3cc(C)on3)c3ccccc3n2)c(C)c1`, the viability in assay [1] was 77.5%; in assay [3], 77.5% (inactive); in assay [4], 96% (inactive); in assay [5], 84.7% (inactive); in [6] (setting [16]) it was 89.9%; in assay [6] (setting [17]), 84.7%. Also, the results for the viability in [12] and in assay [13] were 87.4% (inactive) and 82.4% (inactive), respectively. Moreover, the Her2 level in assay [2] was 99.5% (inactive). Also, the differential viability (reversal) in assay [6] (H69AR cells + 2 uM doxorubicin) is -5.17% (inactive). In addition, the values for the inhibition in [7], in assay [8] and in [14] were -4.67% (inactive), 3.67% (inactive) and 1.68% (inactive), respectively. Further, the values for the growth inhibition in assay [9] and in [10] were -8.89% (inactive) and -8.38% (inactive), respectively. Also, the viability increase in assay [11] is -0.76% (inactive). In addition, the RAM network inhibition in assay [15] is 7.01% (inactive).

Take `COc1cc(C2NC(=O)NC(C)=C2C(=O)OCC2CCCO2)ccc1O` (stereo not drawn): the viability was 90.5% in assay [1]; 90.5% (inactive) in [3]; 94.4% (inactive) in assay [4]; 103% (inactive) in assay [5]; 97.4% in assay [6] (setting [16]); 103% in [6] (setting [17]). Further, the values for the viability in assay [12] and in [13] were 91.1% (inactive) and 88.3% (inactive), respectively. The Her2 level in assay [2] is 86.5% (inactive). Besides, the differential viability (reversal) in [6] (H69AR cells + 2 uM doxorubicin) was 5.47% (inactive). Also, the results for the inhibition in assay [7], in assay [8] and in assay [14] were -6.08% (inactive), -2.13% (inactive) and 1.59% (inactive), respectively. The values for the growth inhibition in [9] and in [10] were -7.94% (inactive) and -14.9% (inactive), respectively. Moreover, the viability increase in [11] is -1.14% (inactive). Further, the RAM network inhibition in assay [15] is 1.93% (inactive).

Regarding `CCN1C(=O)c2ccccc2S(=O)(=O)c2ccc(C(=O)NCc3cccnc3)cc21`, the viability in [1] is 95.5%; in assay [3], 95.5% (inactive); in [4], 85.6% (inactive); in assay [5], 91.5% (inactive); in assay [6] (setting [16]) it was 91.6%; in assay [6] (setting [17]) it was 91.5%. For the same compound, the viability was 93.4% (inactive) in assay [12] and 90.4% (inactive) in assay [13]. Also, the Her2 level in assay [2] is 114% (inactive). The differential viability (reversal) in [6] (H69AR cells + 2 uM doxorubicin) is -0.065% (inactive). Also, the figures for the inhibition in assay [7], in assay [8] and in [14] were 0.93% (inactive), 8.5% (inactive) and 0.65% (inactive), respectively. Also, the growth inhibition in [9] was -2.51% (inactive); in assay [10], -4.21% (inactive). The viability increase in assay [11] was -2.25% (inactive). In addition, the RAM network inhibition in assay [15] is 1.98% (inactive).
